Hits are enriched below; roughly 17% of the tested compounds scored in any of these assays.
DT40 TDP1 CPT: growth inhibition of DT40 Tdp1-/-;hTDP1 cells with camptothecin (screen for TDP1 inhibitors); chicken DT40 Tdp1-/-;hTDP1 cells + 20 nM CPT, ATP luminescence, 48 h; Potency, µM (top dose mostly 46.2 µM), for the others: top-dose activity change, negative = growth inhibition, hits mostly inhibitors; hit rate 12% among 420,000; AID 686979; also: % is scaled to controls: 0 for no effect and ±100 for the full control effect; nearly all actives have a fitted effect of over 55% in size
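Chicken DT40 Tdp1-/- cells complemented with human TDP1, 400 cells/well, exposed to compounds plus 20 nM camptothecin for at least 48 h at 37 C; viability read as ATP content by CellTiter-Glo luminescence.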
ClpP mod: qHTS Assay for Activators of ClpP. AID 651965, 2013. hit rate 1.9% among 340,000. Potency, µM (doses to about 57.5 µM), without a hit: at the highest dose activity change, negative = active. ATP-dependent Clp protease proteolytic subunit (Bacillus subtilis (strain 168)), P80244. purified B. subtilis ClpP, FRET peptide cleavage, 20 min; active = well fitted falling curve with a large enough effect; inconclusive = small, poorly fitted or top-dose-only effect; inactive = no such curve, though single readings can be large or run the other way; also: the source files actives as falling curves though it sought activators and does not explain the sign; nearly all actives have a fitted effect of over 65% in size
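Purified B. subtilis ClpP, 10 microg/mL final in Tris/HCl pH8 with KCl, BSA, glycerol and Tween-20, cleaved an Abz/nitrotyrosine-quenched decapeptide. Fluorescence (ex 320, em 430) was read at 0 and 20 min at room temperature. Delta was normalized to 5.8 microM ADEP and DMSO/no-enzyme controls.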
TDP1 block: blocks human tyrosyl-DNA phosphodiesterase 1; recombinant TDP1, AlphaScreen DNA substrate cleavage; Potency, µM (doses to about 130 µM), inactives show top-dose activity change, negative = inhibition, most hits filed as inhibitors; hit rate 0.28% among 350,000; also: % is scaled to controls: 0 for no effect and ±100 for the full control effect; nearly all actives have a fitted effect of over 40% in size
Target sequence (Q9NUW8 whole entry, looked up): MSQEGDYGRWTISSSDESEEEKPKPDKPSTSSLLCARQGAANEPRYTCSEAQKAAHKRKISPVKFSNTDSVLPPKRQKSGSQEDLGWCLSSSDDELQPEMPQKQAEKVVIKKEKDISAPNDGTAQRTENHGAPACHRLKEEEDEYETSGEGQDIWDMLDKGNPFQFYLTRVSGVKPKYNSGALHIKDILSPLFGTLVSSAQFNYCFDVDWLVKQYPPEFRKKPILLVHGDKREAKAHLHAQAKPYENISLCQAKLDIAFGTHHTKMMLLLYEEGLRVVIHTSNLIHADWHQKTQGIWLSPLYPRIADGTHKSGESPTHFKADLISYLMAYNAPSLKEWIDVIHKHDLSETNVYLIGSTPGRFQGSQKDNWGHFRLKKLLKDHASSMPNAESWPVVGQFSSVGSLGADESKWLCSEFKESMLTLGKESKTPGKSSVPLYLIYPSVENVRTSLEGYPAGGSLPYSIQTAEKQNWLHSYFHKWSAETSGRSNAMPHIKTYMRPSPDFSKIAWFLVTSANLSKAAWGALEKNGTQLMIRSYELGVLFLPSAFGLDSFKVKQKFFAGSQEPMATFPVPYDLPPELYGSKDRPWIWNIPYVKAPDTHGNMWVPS
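Recombinant human Tdp1 (E. coli-expressed, 1 nM final) preincubated with compounds 15 min at room temperature, then 5'-biotin/3'-phosphotyrosine-FITC DNA substrate (15 nM final) added for 5 min. AlphaScreen beads (10 ug/ml final) added 10 min; cleavage lowers signal.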
DT40 TDP1 no CPT: qHTS for Inhibitors of human tyrosyl-DNA phosphodiesterase 1 (TDP1): qHTS in cells in absence of CPT. Potency, µM (series often up to 46.2 µM), without a hit: top-dose activity change, negative = growth inhibition, actives largely listed as inhibitors. DT40 Tdp1-/- hTDP1 cells, no CPT, ATP luminescence, 48 h. hit rate 15% among 420,000; also: % is scaled to controls: 0 for no effect and ±100 for the full control effect; nearly all actives have a fitted effect of over 55% in size
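Compound effects on proliferation are scored in DT40 Tdp1-/-;hTDP1 cells in the absence of CPT. ATP levels (CellTiter-Glo luminescence) are recorded after a ≥48 hr, 37 °C incubation.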
* marks the source's active call; other numbers are inactive results; ? = inconclusive; . = no result shown; [ ] = remark or other dose. Unless noted, calls follow the shape of the dose curve; as a rule, active = well fitted curve in the direction sought with a large enough effect; inconclusive = small, poorly fitted or top-dose-only effect, or another doubt; inactive = no such curve, though single readings can be large; an effect the other way counts as inactive or inconclusive. Potency is read from the fitted curve at half-maximal effect.

SMILES	DT40 TDP1 CPT	ClpP mod	TDP1 block	DT40 TDP1 no CPT
O=C(CN1C(=O)NC2(CCCC2)C1=O)N1CCN(c2ccc(C(F)(F)F)cc2[N+](=O)[O-])CC1	13µM*	-0.3%	.	8.2µM*
Cc1cccc(N2CCN(C(=O)CN3C(=O)NC4(CCCCCC4)C3=O)CC2)c1C	?	.	2.3%	20.6µM*
CCN(CC)CC(O)CN1C(=O)NC(C)(C)C1=O (centres undefined)	-12.1%	.	6.0%	-9.5%
CCN(c1ccccc1)c1ccc2cc(S(=O)(=O)N3CCCC3)ccc2n1	25.9µM*	-14.4%	-5.3%	20.6µM*
COc1cc2[nH]c(C(=O)NN)c(N)c2cc1OC	.	.	9.5%	.
COc1ccc(C(=O)c2coc3ccc(O)c(CN4CCOCC4)c23)cc1	11.6µM*	2.7%	0.0%	?
CCOC(=O)COc1cc(C)c(Cl)cc1C(=O)c1ccn2nc(-c3ccc(OC)cc3)cc2n1	?	2.7%	5.8%	13µM*
C[C@@H]1C[C@@H](CC(=O)NCC2Cc3cccc(-c4ccncc4)c3O2)NC(=S)N1 (some centres undefined)	-24.2%	.	.	-19.4%
COC(=O)c1ccccc1NC(=O)c1cnn2c1NC(=C1CC1)C=C2C(F)F	?	-21.5%	.	?
Cc1ccc(C)c(S(=O)(=O)/N=C2\C=C(NS(=O)(=O)c3ccccc3)C(=O)c3ccccc32)c1	16.4µM*	-0.6%	.	16.4µM*
COc1ccc(C2=Nn3c(nnc3-c3cc(OC)ccc3OC)SC2)c(OC)c1	.	.	6.2%	.
COC(=O)c1ccc(C(NC(=O)OCc2ccccc2)/C(=C/[C@@H](C)C(=O)N[C@@H](CO)Cc2ccccc2)c2cccnc2)cc1 (some centres undefined)	.	.	8.7%	.
COc1ccccc1N(CC(=O)NCC1CCCO1)C(=O)CNS(=O)(=O)c1ccccc1 (centres undefined)	-2.8%	-2.9%	3.1%	4.1%
O=C(COC(=O)c1n[nH]c(=O)c2ccccc12)NCc1ccccc1	11.6µM*	1.8%	0.7%	9.2µM*
Cc1ccc(-c2csc(NCCn3c(-c4ccncc4)nc4ccccc43)n2)cc1	?	3.4%	.	23.1µM*
O=C(CSc1nc(-c2ccccc2)cc(C(F)(F)F)n1)NCc1cccs1	-17.5%	3.4%	1.1%	-29.8%
COc1cccc(NC(=O)c2ccc3nc(C)sc3c2)c1	18.4µM*	0.0%	1.0%	?
CN(CC(=O)Nc1cc(S(=O)(=O)N2CCCC2)ccc1Cl)Cc1cccs1	?	-4.9%	5.6%	16.4µM*
Cc1ccccc1C(=O)NC1CC(C)(C)NC(C)(C)C1	1.3%	-1.8%	6.3%	0.2%
CC(=O)Nc1ccc(NC(=O)c2cc(-n3cnnc3)ccc2Cl)cc1	1.7%	0.2%	-5.5%	1.3%
Cc1cccc(NC(=S)NCCC(c2ccccc2)c2ccccc2)c1	?	0.8%	5.6%	16.4µM*
CSC1=NC(C(Cl)(Cl)Cl)N=C(c2ccc(C)cc2)N1 (centres undefined)	0.82µM*	.	8.8%	0.581µM*
Cc1cc2cc(CN(Cc3cccs3)C(c3nnnn3C(C)(C)C)C(C)C)c3nnnn3c2cc1C (centres undefined)	14.6µM*	-16.3%	0.0%	9.2µM*
COc1ccc(NS(=O)(=O)c2ccc(NC(=O)C3CC3)cc2)cc1	8.2µM*	-0.1%	1.7%	9.2µM*
COC(=O)c1ccccc1NC(=O)[C@@H]1CCC(=O)N1C1OC(=O)c2c1ccc(OC)c2OC (some centres undefined)	5.0%	-3.7%	.	-5.5%
SMILES	DT40 TDP1 CPT	ClpP mod	TDP1 block	DT40 TDP1 no CPT
O=C(NCc1ccco1)C1CC(=O)N(c2ccc(O)cc2)C1 (centres undefined)	20.6µM*	?	4.3%	25.9µM*
CCc1nc2ccc(C(=O)Nc3cccc(OC)c3)cn2c1N(CC)CCN(C)C	3.5%	-1.0%	.	3.0%
Cc1ccc2occ(C(c3nnnn3C3CCCC3)N3CCN(C(=O)c4ccco4)CC3)c(=O)c2c1 (centres undefined)	16.4µM*	-1.3%	7.1%	?
C[C@H](NC(=O)c1nc[nH]c1C(=O)NCc1ccc(CNC(=O)OC(C)(C)C)cc1)c1ccccc1	?	2.8%	-0.2%	?
Cc1nc2cccnc2n1-c1cccc(C(=O)NCc2ccc(OC(C)C)cc2)c1	?	-2.4%	2.8%	?
CNC(=O)NC(=O)C(C)OC(=O)c1oc2ccccc2c1CSc1ccc(Cl)cc1 (centres undefined)	?	.	4.2%	20.6µM*
CCOC(=O)c1cnc2c(ccc3ccccc32)c1Nc1ccc(OC)cc1OC	?	-1.0%	.	?

Assay outcomes: PubChem BioAssay, National Center for Advancing Translational Sciences (NCATS)
